# Screening data (PubChem)
# Shown are actives, neighbours in structure and some others; about 2.6% of the full set was active somewhere.
# PABP1 MLLE inh = inhibitors of PABP1 MLLE–PAM2 peptide binding, primary screen, biochemical, fluorescence polarization, FITC-PAM2, GST-MLLE; inhibition, % at 20 µM; Polyadenylate-binding protein 1 (Homo sapiens), P11940; hit rate 0.36% among 360,000; in the data active = inhibition above about 35%, passing the limit was not always enough;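 also: plate controls were DMSO wells with GST-MLLE for no effect and wells lacking GST-MLLE protein for full effect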
# APOBEC3G inh = APOBEC3G DNA deaminase inhibitors, primary screen, biochemical, fluorescence, single-stranded DNA substrate, uHTS. inhibition, % at 20 µM. DNA dC->dU-editing enzyme APOBEC-3G (Homo sapiens), Q9HC16. hit rate 0.28% among 330,000. recombinant A3G, ssDNA deamination FAM/TAMRA fluorescence;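 active = inhibition of at least 40% at 20 µM, with no more than 30% in the related APOBEC3A deaminase screen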;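 also: plate controls were DMSO wells with A3G for no effect and wells lacking A3G enzyme for full effect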
# Target sequence (Q9HC16 whole entry, looked up): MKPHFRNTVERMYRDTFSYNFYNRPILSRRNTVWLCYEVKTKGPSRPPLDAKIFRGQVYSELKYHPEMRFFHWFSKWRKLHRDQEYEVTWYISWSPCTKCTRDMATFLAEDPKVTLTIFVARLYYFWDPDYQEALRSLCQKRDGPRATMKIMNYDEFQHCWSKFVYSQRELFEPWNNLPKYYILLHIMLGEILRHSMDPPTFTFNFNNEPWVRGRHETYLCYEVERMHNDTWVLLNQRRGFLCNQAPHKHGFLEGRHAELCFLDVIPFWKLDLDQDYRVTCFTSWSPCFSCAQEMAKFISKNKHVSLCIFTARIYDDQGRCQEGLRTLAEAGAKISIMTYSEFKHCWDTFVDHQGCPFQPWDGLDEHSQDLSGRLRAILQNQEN
# PHOSPHO1 block = PubChem AID 1565; hit rate 1.1% among 290,000; Phosphoethanolamine/phosphocholine phosphatase (Homo sapiens), Q8TCT1; recombinant PHOSPHO1, absorbance phosphatase assay; inhibition, % at 13.3 µM; in the data active = inhibition above about 60%
# PABP polyA inh = PABP poly(A) RNA binding inhibitors, primary screen, biochemical, fluorescence polarization, uHTS | calls only at 35 µM | hit rate 1% among 290,000;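 also: calls also rest on retests at 20 µM and on dose response follow-up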
# eIF4H inh = human eIF4H binding inhibitors, primary screen, translation initiation inhibitor project, biochemical, uHTS, fluorescence polarization. Eukaryotic translation initiation factor 4H (Homo sapiens), Q15056. eIF4H fluorescence polarization binding assay. inhibition, % at 35 µM. hit rate 0.94% among 290,000;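 also: calls also rest on retests at 20 µM and on dose response follow-up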
# A3A deaminase = APOBEC3A ssDNA deaminase inhibitors, primary screen, selectivity assay for APOBEC3G inhibitor project, biochemical, FAM/TAMRA oligo cleavage fluorescence; DNA dC->dU-editing enzyme APOBEC-3A (Homo sapiens), P31941; recombinant A3A, FAM/TAMRA ssDNA deamination fluorescence; inhibition, % at 20 µM; hit rate 0.41% among 330,000; AID 493011, 2011;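 active = at least 40% inhibition at 20 µM here, with at most 30% in a related deaminase screen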;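 also: plate controls were A3A with DMSO for no effect and wells lacking A3A enzyme for full effect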
# Starred values were filed as active, the others as inactive; i = inactive; x = not tested or not shown; + = active, no number. Unless noted, no rule for the calls is given here.
SMILES,PABP1 MLLE inh,APOBEC3G inh,PHOSPHO1 block,PABP polyA inh,eIF4H inh,A3A deaminase
COCCCNC(=O)/C(C#N)=c1\s/c(=C\c2ccccc2OC(F)F)c(=O)n1CCCOC,-8.1,-3.3,4.4,i,54.7*,-0.2
CN(CC(=O)Nc1cccc(F)c1)C(=O)CCCNC(=O)c1ccc(Cl)cc1,2.9,-7.1,x,x,x,3.0
O=C(Nc1ccccc1)c1ccc2nc(-c3ccco3)c(-c3ccco3)nc2c1,3.1,76.1,-17.0,+,99.9*,76.6
O=C1NN(c2ccccc2)C(=O)C1=Cc1ccccc1O,25.4,x,x,x,x,x
Cc1ccc(OC(C)C(=O)N2CC(=O)Nc3ccccc32)c(C)c1 (stereo not given),-15.8,-6.0,18.8,i,-6.2,-2.5
N#Cc1c(NCCN)nc(NCc2ccccc2)c2c1CCN(Cc1ccccc1)C2,-10.9,x,15.2,+,61.9*,x
CC(C)(C)c1nnc2sc(SCC(=O)c3ccccc3)nn2c1=O,-20.1,-4.8,27.0,i,-1.8,-3.6
CCOC(=O)c1c(C)[nH]c(N=Nc2ccc(C)cc2C)c1C,-3.9,1.5,64.8*,i,-10.7,1.0
CC(C(=O)NCc1ccco1)n1ccc2cc(S(=O)(=O)N3CCCCC3)ccc21 (stereo not given),-6.9,0.9,18.1,i,4.8,0.2
CCC(C)c1ccc(NC(=O)NCCN2CCCCC2)cc1 (stereo not given),7.8,17.5,x,i,-3.3,-5.8
NC(=O)CSCc1nc2ccccc2s1,23.8,-5.0,26.3,+,54.7*,1.0
O=C(COC(=O)c1ccccc1S(=O)(=O)N1CCCCC1)NCC(F)(F)F,14.6,-2.4,10.9,+,+,0.2
Cn1c(SCC(=O)Nc2cccnc2Cl)nnc1-c1ccco1,-3.4,-4.2,x,x,x,0.7
Nc1sc2c(c1C(=O)c1ccccc1)CCCC2,17.4,0.4,53.3,i,12.1,2.0
Cc1nc(SCC(=O)O)c(C#N)c2c1CCCC2,-28.9,32.6,2.1,+,108.2*,85.6
S=c1[nH]nc(-c2ccccc2Cl)n1/N=C/C=C/c1ccco1,-11.6,51.1,28.8,+,92.1*,32.4
CCc1nnc(NC(=O)CSc2nnc(CNc3ccc(Cl)cc3)o2)s1,15.7,-0.3,61.5*,i,-2.4,4.1
COc1ccc(Oc2c(C(F)(F)F)oc3cc(OCC(=O)O)ccc3c2=O)cc1,-7.2,1.8,23.9,i,-1.3,1.5
CC1CC(C)(C)CC2(C1)NC(=O)N(CC(=O)N1CCN(Cc3ccc(C#N)cc3)CC1)C2=O (stereo not given),-12.4,-9.3,x,x,x,7.1
COc1ccccc1CNC(=O)c1cnccn1,-6.0,-0.2,6.4,+,53.5,6.1
Cc1cc(/C([O-])=C(/C(=S)Nc2ccc(F)cc2)[n+]2ccccc2)c(C)n1-c1ccc(F)cc1,-23.2,3.7,95.7*,i,66.7*,-2.5
Cc1ccc2c(CN3CCCCC3)cc(=O)oc2c1C,8.3,-5.5,x,i,-1.4,1.6
O=C(CC[C@H]1O[C@@H](n2ccc(=O)[nH]c2=O)[C@H](O)[C@@H]1O)N[C@@H](Cc1ccccc1)C(=O)NCc1ccccc1,1.8,x,x,x,x,x
O=C(OCC(=O)N1CCN(C(=O)c2ccco2)CC1)c1cc(-c2ccco2)nc2ccccc12,19.2,56.8,68.9*,+,84.9*,63.4
CCN(CC)c1ccc(-c2nc3cnccn3c2NC2CCCC2)cc1,-37.6,-7.0,62.3*,i,3.5,-4.2
SMILES,PABP1 MLLE inh,APOBEC3G inh,PHOSPHO1 block,PABP polyA inh,eIF4H inh,A3A deaminase
Nc1cccc2c(=O)c3ccccc3[nH]c12,-51.3,27.7,-2.2,+,91.9*,11.9
Nc1c(C(=O)CSc2n[nH]c(-c3ccccc3)n2)c(=O)[nH]c(=O)n1C1CC1,-10.6,-8.7,x,x,x,-0.8
Cc1ccc2nc(-c3cccnc3)c(NC3CCCCC3)n2c1,46.1*,0.7,-12.0,i,17.4,0.5
O=C(O)/C=C/c1ccc(S(=O)(=O)NCc2cccnc2)cc1,0.9,-5.5,39.6,i,-4.3,0.3
CCCCn1c(N)c(N(CCC(C)C)C(=O)C2CC(=O)N(c3ccc4c(c3)OCCO4)C2)c(=O)[nH]c1=O (stereo not given),-55.7,-2.3,32.6,i,-13.7,12.2
CC[C@]1(C(=O)OC)[C@H]2C(=O)N(Cc3ccccc3)C(=O)[C@H]2[C@H]2CN=C(SCC(=O)c3ccccc3)N21,37.8*,7.4,x,x,x,4.7
S=C1SC2(CCCCCC2)NC2=C1CCCCC2,28.9,x,x,x,x,x
Cc1cc(C(=O)COc2cc(F)ccc2[N+](=O)[O-])c(C)n1CC1CCCO1 (stereo not given),-6.3,-6.6,x,x,x,-5.1
O=C(Cn1cc([N+](=O)[O-])cn1)N1CCCc2ccccc21,6.0,-5.1,63.7*,i,-0.2,0.1
CCC(OC(=O)CC1Sc2ccccc2NC1=O)C(=O)NCC1CCCO1 (stereo not given),40.0*,-9.2,5.7,i,0.8,-5.2
CCC(=O)NC(=S)NNC(=O)c1ccc(O)cc1,-5.0,34.6,80.6*,i,10.2,-0.3
COc1cc(C(=O)N2CCCC(c3cc(C(=O)NCc4ccc(F)cc4)no3)C2)cc(OC)c1C (stereo not given),-5.3,x,x,x,x,x
Cc1nc2c(c(=O)n1CCC1=CCCCC1)c1nc3ccccc3nc1n2/N=C/c1ccco1,14.0,34.5,10.7,+,68.2*,11.8
COc1ccc(Cc2nnc(N/N=C/c3ccc(O)cc3)[nH]c2=O)cc1OC,-23.7,-5.2,1.1,i,22.2,-5.5
N#CCCn1cc(/C=N/NC(N)=S)c(-c2ccc(-c3ccccc3)cc2)n1,-35.0,-11.0,-4.0,i,1.9*,-3.2
CCc1ccc(-c2csc(NC(=O)C3=NN(c4ccccc4)C(=O)CC3)n2)cc1,-17.6,-6.3,8.3,i,+,9.8
COc1ccc(C(=O)N/C(=C\c2ccc(Cl)cc2)C(=O)NCCN2CCOCC2)cc1,6.7,x,x,x,x,x
CC(C)c1c(C(=O)N/N=C/c2ccc(C(F)(F)F)cc2)nnn1-c1nonc1N,6.3,-2.0,34.1,i,-0.9,-3.8
